According to ChEMBL document CHEMBL1961873, “Compounds: GSK PKIS; Assays: Nanosyn kinase panel” (2012):

Key:
[1] = target: T1, Ephrin type-B receptor 2 (Homo sapiens) (UniProt P29323); details: at 1 µM
T1 sequence (whole entry): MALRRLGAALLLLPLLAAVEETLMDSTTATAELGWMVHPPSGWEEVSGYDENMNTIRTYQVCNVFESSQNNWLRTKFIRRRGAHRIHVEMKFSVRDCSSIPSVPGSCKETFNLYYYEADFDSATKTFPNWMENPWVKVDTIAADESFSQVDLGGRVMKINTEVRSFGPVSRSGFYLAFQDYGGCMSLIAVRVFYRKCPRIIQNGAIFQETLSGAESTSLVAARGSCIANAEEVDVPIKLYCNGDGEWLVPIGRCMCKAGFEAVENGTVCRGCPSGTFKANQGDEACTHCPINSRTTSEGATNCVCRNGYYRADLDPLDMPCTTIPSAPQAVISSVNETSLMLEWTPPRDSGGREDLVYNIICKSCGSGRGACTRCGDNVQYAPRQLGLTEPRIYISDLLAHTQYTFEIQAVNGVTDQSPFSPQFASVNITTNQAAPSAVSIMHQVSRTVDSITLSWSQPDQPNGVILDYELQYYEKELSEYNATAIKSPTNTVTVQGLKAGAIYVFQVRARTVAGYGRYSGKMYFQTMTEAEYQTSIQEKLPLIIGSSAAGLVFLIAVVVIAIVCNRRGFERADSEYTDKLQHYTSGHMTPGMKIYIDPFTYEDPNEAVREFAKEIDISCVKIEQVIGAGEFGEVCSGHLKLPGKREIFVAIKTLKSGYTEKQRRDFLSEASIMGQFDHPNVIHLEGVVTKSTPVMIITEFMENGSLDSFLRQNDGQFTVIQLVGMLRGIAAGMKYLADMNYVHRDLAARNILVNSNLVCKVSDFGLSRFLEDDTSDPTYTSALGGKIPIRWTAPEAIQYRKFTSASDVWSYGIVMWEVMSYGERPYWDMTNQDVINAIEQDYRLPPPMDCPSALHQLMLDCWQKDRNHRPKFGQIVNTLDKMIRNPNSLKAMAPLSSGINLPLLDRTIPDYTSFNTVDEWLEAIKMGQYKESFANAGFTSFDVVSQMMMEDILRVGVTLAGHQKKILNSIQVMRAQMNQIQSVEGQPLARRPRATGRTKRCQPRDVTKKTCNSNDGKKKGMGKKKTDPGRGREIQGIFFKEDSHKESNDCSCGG

[2] = target: T2, Ephrin type-B receptor 3 (Homo sapiens) (UniProt P54753); details: at 0.1 µM
T2 sequence (whole entry): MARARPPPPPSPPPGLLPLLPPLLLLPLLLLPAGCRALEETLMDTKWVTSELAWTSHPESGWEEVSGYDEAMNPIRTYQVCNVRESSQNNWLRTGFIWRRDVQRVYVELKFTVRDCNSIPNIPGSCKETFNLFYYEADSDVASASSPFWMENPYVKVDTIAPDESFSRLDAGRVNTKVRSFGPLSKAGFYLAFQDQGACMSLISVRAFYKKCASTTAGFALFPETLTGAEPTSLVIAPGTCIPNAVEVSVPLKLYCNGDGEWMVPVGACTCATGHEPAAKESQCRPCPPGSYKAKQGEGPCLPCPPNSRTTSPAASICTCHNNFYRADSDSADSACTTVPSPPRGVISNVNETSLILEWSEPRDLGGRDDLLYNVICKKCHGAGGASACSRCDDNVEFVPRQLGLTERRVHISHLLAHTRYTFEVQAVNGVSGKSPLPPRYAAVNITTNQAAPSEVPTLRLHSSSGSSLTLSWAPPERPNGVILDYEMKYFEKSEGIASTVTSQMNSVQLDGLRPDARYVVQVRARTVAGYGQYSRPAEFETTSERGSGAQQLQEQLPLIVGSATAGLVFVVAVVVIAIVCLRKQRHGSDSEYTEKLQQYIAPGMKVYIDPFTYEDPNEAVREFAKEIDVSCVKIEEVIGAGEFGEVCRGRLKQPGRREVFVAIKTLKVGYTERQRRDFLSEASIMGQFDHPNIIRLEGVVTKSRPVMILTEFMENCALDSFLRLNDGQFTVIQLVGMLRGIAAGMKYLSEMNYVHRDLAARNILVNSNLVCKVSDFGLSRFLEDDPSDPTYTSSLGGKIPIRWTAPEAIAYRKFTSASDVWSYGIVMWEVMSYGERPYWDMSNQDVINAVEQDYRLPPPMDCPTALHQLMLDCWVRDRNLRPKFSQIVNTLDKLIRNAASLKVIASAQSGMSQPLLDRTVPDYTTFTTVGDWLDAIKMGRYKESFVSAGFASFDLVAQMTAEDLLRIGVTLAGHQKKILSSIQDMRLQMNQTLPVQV

[3] = target: T2, Ephrin type-B receptor 3 (Homo sapiens); details: at 1 µM
[4] = target: T3, Ephrin type-B receptor 4 (Homo sapiens) (UniProt P54760); details: at 0.1 µM
T3 sequence (whole entry): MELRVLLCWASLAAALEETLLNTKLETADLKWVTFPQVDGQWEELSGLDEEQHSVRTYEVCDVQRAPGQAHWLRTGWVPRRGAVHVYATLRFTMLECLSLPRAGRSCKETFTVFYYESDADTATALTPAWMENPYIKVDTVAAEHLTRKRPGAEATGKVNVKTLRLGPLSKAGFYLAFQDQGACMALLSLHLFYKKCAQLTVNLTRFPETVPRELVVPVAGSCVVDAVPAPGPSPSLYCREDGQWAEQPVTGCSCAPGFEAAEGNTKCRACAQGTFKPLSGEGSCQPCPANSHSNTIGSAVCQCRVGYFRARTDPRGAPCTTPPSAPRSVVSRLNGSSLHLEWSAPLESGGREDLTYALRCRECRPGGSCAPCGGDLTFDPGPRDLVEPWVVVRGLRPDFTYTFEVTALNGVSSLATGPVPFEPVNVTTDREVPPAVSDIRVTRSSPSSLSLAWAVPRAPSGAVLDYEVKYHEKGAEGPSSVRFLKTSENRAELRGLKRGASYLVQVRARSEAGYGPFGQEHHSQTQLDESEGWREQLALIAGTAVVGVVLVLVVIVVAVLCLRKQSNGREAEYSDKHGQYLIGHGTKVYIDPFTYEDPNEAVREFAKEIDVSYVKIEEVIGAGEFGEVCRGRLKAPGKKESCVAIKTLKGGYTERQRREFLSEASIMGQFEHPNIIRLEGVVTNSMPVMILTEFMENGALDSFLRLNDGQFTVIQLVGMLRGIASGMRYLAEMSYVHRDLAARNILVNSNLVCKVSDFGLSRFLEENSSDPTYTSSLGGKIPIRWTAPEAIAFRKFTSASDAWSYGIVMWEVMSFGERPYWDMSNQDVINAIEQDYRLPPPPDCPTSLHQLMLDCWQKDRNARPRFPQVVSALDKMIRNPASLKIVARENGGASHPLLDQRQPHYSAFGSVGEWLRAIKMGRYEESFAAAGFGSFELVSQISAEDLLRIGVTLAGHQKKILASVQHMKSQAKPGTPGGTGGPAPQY

[5] = target: T3, Ephrin type-B receptor 4 (Homo sapiens); details: at 1 µM
[6] = target: Receptor tyrosine-protein kinase erbB-2 (Homo sapiens) (UniProt P04626); details: at 0.1 µM
[7] = target: Receptor tyrosine-protein kinase erbB-2 (Homo sapiens) (UniProt P04626); details: at 1 µM
[8] = target: Receptor tyrosine-protein kinase erbB-4 (Homo sapiens) (UniProt Q15303); details: at 0.1 µM
[9] = target: Receptor tyrosine-protein kinase erbB-4 (Homo sapiens) (UniProt Q15303); details: at 1 µM
[10] = target: Tyrosine-protein kinase Fer (Homo sapiens) (UniProt P16591); details: at 0.1 µM
[11] = target: Tyrosine-protein kinase Fer (Homo sapiens) (UniProt P16591); details: at 1 µM
[12] = target: Tyrosine-protein kinase Fes/Fps (Homo sapiens) (UniProt P07332); details: at 0.1 µM
[13] = target: Tyrosine-protein kinase Fes/Fps (Homo sapiens) (UniProt P07332); details: at 1 µM
[14] = target: Fibroblast growth factor receptor 1 (Homo sapiens) (UniProt P11362); details: at 0.1 µM
[15] = target: Fibroblast growth factor receptor 1 (Homo sapiens) (UniProt P11362); details: at 1 µM
[16] = target: Fibroblast growth factor receptor 2 (Homo sapiens) (UniProt P21802); details: at 0.1 µM
[17] = target: Fibroblast growth factor receptor 2 (Homo sapiens) (UniProt P21802); details: at 1 µM
[18] = target: Fibroblast growth factor receptor 3 (Homo sapiens) (UniProt P22607); details: at 0.1 µM
[19] = target: Fibroblast growth factor receptor 3 (Homo sapiens) (UniProt P22607); details: at 1 µM
[20] = target: Fibroblast growth factor receptor 4 (Homo sapiens) (UniProt P22455); details: at 0.1 µM;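 also: values are mean percent inhibition of FGFR4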
Fibroblast growth factor receptor 4 (Homo sapiens), sequence (P22455 22-802 limits assumed): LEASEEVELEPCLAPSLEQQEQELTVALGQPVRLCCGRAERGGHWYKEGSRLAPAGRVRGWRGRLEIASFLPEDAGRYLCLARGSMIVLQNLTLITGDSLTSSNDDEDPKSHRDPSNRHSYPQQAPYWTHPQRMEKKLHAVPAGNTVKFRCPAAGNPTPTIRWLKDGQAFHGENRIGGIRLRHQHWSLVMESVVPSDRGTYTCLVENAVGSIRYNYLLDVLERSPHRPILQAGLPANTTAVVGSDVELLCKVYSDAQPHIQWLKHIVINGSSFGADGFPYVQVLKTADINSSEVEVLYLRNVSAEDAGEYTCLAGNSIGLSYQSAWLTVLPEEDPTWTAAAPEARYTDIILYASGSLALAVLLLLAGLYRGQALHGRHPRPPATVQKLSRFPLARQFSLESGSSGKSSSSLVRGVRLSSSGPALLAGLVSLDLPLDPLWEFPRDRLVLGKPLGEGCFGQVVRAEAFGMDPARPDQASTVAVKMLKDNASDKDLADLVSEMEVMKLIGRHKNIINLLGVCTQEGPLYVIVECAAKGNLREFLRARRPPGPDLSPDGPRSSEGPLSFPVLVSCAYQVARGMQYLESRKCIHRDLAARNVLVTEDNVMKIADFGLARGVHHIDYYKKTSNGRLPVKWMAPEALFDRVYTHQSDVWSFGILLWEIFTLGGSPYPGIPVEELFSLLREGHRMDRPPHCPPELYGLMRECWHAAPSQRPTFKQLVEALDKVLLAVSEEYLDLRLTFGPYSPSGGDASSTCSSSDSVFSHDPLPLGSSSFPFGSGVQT

Receptor tyrosine-protein kinase erbB-4 (Homo sapiens), sequence (Q15303 whole entry): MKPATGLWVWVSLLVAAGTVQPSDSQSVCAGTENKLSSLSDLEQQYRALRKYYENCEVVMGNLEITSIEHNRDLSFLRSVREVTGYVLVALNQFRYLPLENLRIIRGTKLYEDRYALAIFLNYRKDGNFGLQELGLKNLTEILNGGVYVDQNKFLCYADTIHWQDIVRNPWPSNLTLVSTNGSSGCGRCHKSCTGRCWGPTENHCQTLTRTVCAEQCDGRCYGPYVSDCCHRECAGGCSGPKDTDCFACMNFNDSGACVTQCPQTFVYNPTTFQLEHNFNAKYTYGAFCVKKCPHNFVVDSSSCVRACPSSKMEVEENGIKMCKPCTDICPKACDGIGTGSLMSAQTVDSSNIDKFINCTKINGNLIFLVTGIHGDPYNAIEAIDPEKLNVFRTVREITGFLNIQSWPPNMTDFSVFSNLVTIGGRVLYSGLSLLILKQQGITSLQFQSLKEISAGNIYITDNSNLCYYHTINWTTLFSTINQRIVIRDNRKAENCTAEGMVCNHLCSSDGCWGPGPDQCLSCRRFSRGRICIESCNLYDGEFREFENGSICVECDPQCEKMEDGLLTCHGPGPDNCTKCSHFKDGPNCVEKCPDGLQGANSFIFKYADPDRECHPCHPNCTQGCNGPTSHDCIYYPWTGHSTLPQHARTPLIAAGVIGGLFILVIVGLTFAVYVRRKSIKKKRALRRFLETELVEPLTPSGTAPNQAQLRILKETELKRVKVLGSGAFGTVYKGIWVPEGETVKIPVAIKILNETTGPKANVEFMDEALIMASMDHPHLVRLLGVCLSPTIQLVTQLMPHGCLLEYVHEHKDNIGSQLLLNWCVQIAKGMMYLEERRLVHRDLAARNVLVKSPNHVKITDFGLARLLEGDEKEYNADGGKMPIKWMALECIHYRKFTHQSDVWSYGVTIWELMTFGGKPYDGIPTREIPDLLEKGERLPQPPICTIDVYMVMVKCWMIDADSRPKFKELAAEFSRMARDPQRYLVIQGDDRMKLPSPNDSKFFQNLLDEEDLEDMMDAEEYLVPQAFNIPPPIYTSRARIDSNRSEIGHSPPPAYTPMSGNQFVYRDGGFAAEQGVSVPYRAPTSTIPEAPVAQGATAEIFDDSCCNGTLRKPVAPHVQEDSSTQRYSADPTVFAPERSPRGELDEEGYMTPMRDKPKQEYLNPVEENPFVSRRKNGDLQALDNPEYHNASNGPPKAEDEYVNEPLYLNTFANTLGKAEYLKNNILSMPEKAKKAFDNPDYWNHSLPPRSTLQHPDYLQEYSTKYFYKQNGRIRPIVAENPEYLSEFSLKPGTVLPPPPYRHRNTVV
Tyrosine-protein kinase Fer (Homo sapiens), sequence (P16591 whole entry, looked up): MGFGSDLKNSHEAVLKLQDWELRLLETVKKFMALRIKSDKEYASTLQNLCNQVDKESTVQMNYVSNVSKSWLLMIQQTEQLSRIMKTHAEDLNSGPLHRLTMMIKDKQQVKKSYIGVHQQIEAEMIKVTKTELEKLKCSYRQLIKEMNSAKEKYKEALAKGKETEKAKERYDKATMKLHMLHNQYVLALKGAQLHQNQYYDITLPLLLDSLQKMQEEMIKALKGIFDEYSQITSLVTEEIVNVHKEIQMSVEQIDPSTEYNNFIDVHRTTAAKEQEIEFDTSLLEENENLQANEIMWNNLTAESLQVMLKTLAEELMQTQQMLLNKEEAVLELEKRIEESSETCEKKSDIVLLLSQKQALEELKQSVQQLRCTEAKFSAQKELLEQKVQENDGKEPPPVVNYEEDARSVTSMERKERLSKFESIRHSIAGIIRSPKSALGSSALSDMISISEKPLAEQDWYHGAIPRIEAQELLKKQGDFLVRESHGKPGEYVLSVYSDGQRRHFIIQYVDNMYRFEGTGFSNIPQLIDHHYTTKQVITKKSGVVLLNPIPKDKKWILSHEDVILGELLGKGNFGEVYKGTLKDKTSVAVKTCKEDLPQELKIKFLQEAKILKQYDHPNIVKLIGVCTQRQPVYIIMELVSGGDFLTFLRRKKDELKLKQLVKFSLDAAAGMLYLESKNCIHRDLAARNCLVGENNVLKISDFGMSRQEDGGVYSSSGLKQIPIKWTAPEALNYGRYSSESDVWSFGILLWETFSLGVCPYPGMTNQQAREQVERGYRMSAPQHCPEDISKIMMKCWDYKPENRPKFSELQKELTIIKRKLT
Tyrosine-protein kinase Fes/Fps (Homo sapiens), sequence (P07332 whole entry): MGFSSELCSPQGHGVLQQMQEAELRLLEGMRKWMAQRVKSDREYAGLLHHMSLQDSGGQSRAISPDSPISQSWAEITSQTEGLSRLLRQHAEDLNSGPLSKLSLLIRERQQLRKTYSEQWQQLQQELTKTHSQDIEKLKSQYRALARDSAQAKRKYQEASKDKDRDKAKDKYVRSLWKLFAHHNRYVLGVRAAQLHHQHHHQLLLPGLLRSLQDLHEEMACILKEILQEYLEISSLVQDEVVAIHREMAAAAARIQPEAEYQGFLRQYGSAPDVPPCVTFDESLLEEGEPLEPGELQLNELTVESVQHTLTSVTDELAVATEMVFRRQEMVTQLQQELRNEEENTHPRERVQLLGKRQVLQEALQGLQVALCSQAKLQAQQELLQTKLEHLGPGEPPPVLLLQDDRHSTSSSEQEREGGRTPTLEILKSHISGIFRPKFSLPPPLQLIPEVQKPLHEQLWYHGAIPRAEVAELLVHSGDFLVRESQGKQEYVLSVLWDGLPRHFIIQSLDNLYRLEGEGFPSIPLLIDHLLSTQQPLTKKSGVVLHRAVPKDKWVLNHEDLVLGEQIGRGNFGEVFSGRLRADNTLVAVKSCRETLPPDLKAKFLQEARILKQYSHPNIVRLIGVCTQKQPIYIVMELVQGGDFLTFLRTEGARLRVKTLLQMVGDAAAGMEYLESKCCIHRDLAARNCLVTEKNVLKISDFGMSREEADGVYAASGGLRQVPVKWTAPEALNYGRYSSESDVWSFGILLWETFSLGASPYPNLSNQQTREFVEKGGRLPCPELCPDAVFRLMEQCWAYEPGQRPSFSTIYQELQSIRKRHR
Receptor tyrosine-protein kinase erbB-2 (Homo sapiens), sequence (P04626 whole entry): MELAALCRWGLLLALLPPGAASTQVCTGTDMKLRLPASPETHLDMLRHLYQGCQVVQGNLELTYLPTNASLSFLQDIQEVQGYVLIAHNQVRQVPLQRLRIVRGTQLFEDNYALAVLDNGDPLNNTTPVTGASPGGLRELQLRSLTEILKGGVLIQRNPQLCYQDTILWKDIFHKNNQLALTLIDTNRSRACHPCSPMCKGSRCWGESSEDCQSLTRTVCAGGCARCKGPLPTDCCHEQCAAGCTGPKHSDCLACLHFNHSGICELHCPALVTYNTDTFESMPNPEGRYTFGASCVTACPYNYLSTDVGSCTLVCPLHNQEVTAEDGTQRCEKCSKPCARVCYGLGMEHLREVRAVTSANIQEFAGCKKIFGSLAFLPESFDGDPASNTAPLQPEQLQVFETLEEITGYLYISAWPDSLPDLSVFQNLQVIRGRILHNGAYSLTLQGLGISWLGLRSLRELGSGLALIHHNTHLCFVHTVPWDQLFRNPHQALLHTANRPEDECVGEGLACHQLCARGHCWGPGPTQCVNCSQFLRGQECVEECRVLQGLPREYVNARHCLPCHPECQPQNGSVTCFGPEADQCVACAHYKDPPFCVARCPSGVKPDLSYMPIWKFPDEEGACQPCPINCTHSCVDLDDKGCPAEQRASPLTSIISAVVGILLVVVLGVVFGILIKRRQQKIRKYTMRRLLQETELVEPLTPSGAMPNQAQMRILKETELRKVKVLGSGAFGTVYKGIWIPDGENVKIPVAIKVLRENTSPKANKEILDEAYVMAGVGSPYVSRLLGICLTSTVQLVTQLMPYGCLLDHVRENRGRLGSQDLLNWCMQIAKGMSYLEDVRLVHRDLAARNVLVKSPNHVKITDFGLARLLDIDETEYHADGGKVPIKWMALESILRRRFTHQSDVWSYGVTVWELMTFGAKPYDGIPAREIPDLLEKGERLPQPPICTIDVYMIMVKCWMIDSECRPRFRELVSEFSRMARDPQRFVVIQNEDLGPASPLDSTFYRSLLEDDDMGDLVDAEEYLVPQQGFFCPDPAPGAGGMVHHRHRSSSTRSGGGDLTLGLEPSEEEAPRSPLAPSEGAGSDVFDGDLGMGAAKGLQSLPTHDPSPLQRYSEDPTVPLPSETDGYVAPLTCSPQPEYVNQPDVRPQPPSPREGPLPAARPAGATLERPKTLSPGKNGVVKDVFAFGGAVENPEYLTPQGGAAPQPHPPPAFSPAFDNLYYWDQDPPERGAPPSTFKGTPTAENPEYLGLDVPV

## [O-][S+]1CCN(Cc2ccc(-c3ccc4ncnc(Nc5ccc(OCc6ccccc6)c(Cl)c5)c4c3)o2)CC1
[1]
  inhibition: 5.17%
[2]
  inhibition: 0.63%
[3]
  inhibition: 1.88%
[4]
  inhibition: -0.7%
[5]
  inhibition: -0.05%
[6]
  inhibition: 37.5%
[7]
  inhibition: 72.6%
[8]
  inhibition: 69.6%
[9]
  inhibition: 84.3%
[10]
  inhibition: -2.55%
[11]
  inhibition: 4.1%
[12]
  inhibition: 1.31%
[13]
  inhibition: 1.62%
[14]
  inhibition: -2.69%
[15]
  inhibition: 1.21%
[16]
  inhibition: 0.85%
[17]
  inhibition: 3.74%
[18]
  inhibition: -0.22%
[19]
  inhibition: 3.23%
[20]
  inhibition: -0.05%

## Cc1ccc2c(c1)/C(=N/Nc1ccc(S(N)(=O)=O)cc1)C(=O)N2
[1]
  inhibition: -1.87%
[2]
  inhibition: 2.46%
[3]
  inhibition: -0.26%
[4]
  inhibition: 0.65%
[5]
  inhibition: 0.71%
[6]
  inhibition: 0.1%
[7]
  inhibition: -4.77%
[8]
  inhibition: 6.45%
[9]
  inhibition: 7.37%
[10]
  inhibition: 1.02%
[11]
  inhibition: 0.29%
[12]
  inhibition: -0.01%
[13]
  inhibition: 0.85%
[14]
  inhibition: 0.1%
[15]
  inhibition: 4.71%
[16]
  inhibition: 2.39%
[17]
  inhibition: 27.2%
[18]
  inhibition: 4.04%
[19]
  inhibition: 26.5%
[20]
  inhibition: -1.85%

## CS(=O)(=O)CCNCc1nc(-c2ccc3ncnc(Nc4ccc(OCc5cccc(C(F)(F)F)c5)cc4)c3c2)cs1
[1]
  inhibition: 6.37%
[2]
  inhibition: 2.8%
[3]
  inhibition: 3.98%
[4]
  inhibition: -1.44%
[5]
  inhibition: 2.09%
[6]
  inhibition: 4.71%
[7]
  inhibition: 4.32%
[8]
  inhibition: 6.42%
[9]
  inhibition: 25.6%
[10]
  inhibition: 3.78%
[11]
  inhibition: 6.92%
[12]
  inhibition: 1.48%
[13]
  inhibition: 3.22%
[14]
  inhibition: 2.15%
[15]
  inhibition: 4.98%
[16]
  inhibition: 6.08%
[17]
  inhibition: 5.8%
[18]
  inhibition: 4.91%
[19]
  inhibition: 4.35%
[20]
  inhibition: 4.89%

## Cc1nc(-c2ccccc2)n2nc(NCCCN3CCOCC3)ncc12
[1]
  inhibition: 7.29%
[2]
  inhibition: 2.93%
[3]
  inhibition: 3.76%
[4]
  inhibition: 1.32%
[5]
  inhibition: 4.69%
[6]
  inhibition: 1.95%
[7]
  inhibition: 5.51%
[8]
  inhibition: 5.53%
[9]
  inhibition: 11.3%
[10]
  inhibition: 1.34%
[11]
  inhibition: 2.98%
[12]
  inhibition: 2.16%
[13]
  inhibition: 3.03%
[14]
  inhibition: -1.62%
[15]
  inhibition: -3.57%
[16]
  inhibition: 3.94%
[17]
  inhibition: 11.8%
[18]
  inhibition: 6.35%
[19]
  inhibition: 4.45%
[20]
  inhibition: 6.31%

## COc1cccc(-n2nc(C)c3c(N/N=C(\C)c4ccncc4)ncnc32)c1
[1]
  inhibition: 3.31%
[2]
  inhibition: 1.98%
[3]
  inhibition: 0.96%
[4]
  inhibition: 0.44%
[5]
  inhibition: 1.01%
[6]
  inhibition: 0.07%
[7]
  inhibition: 2.47%
[8]
  inhibition: 0.79%
[9]
  inhibition: -0.06%
[10]
  inhibition: 1.02%
[11]
  inhibition: 1.89%
[12]
  inhibition: 0.8%
[13]
  inhibition: 0.14%
[14]
  inhibition: 1.88%
[15]
  inhibition: -1.01%
[16]
  inhibition: 3.14%
[17]
  inhibition: -0.1%
[18]
  inhibition: 1.89%
[19]
  inhibition: 2%
[20]
  inhibition: 1.2%

## c1ccc(Nc2ncc(-c3ccccc3)o2)cc1
[1]
  inhibition: 12.9%
[2]
  inhibition: 2.14%
[3]
  inhibition: 6.32%
[4]
  inhibition: 4.58%
[5]
  inhibition: 5.49%
[6]
  inhibition: 43.6%
[7]
  inhibition: 8.36%
[8]
  inhibition: 11%
[9]
  inhibition: 16%
[10]
  inhibition: 3.09%
[11]
  inhibition: 0.57%
[12]
  inhibition: 3.92%
[13]
  inhibition: 4.9%
[14]
  inhibition: -1.19%
[15]
  inhibition: 8.3%
[16]
  inhibition: 6.37%
[17]
  inhibition: 10.5%
[18]
  inhibition: 7.27%
[19]
  inhibition: 6.62%
[20]
  inhibition: 2.33%

## NS(=O)(=O)c1cccc(-c2cc3ccncc3cc2OCc2ccccc2)c1
[1]
  inhibition: 9.74%
[2]
  inhibition: 6.23%
[3]
  inhibition: 4.28%
[4]
  inhibition: 2.45%
[5]
  inhibition: 2.84%
[6]
  inhibition: 1.13%
[7]
  inhibition: -3.29%
[8]
  inhibition: 8.81%
[9]
  inhibition: 9.16%
[10]
  inhibition: 3.7%
[11]
  inhibition: 4.16%
[12]
  inhibition: 4.25%
[13]
  inhibition: 7.11%
[14]
  inhibition: 8.63%
[15]
  inhibition: 10.7%
[16]
  inhibition: 9.37%
[17]
  inhibition: 15.6%
[18]
  inhibition: 8.37%
[19]
  inhibition: 13%
[20]
  inhibition: 0.02%
